Source: PubChem BioAssay
Compounds with a hit are over-represented: about 21% of the library has one in this group of screens.
HCMV antiviral: qHTS Assay for inhibitors of the human cytomegalovirus (HCMV). HFF cells, HCMV-luciferase reporter, 72 h; stronger effect = lower value. 4.5% of 410,000 active. activity change, negative = inhibition, % at 57.5 µM; in the data active = activity change below about -60%; inconclusive = no clear call, values can overlap the other calls; inactive = above about -39%; also: % is scaled to controls: 0 for no effect and ±100 for the full control effect
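Two compound doses tested in HFFs infected with HCMV-luciferase, MOI 1 PFU/cell, 72 h at 37C. Lysate luminescence read with OneGlo; data normalized against buffer-only and 10uM Salinomycin inhibitor controls.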
Pf growth 48h: Primary qHTS for delayed death inhibitors of the malarial parasite plastid, 48 hour incubation; AID 504832, 2011; Potency, µM (highest dose often 28.7 µM), without a hit: at the highest dose activity change, negative = inhibition, hits mostly inhibitors; 5.9% of 310,000 active; P. falciparum luciferase growth in erythrocytes, 48 h; also: potency is read from the fitted curve at half-maximal effect; % is scaled to controls: 0 for no effect and ±100 for the full control effect
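Growth was read as firefly luciferase luminescence after a 48 h, 37 C, 5% CO2 exposure of compounds to reporter-bearing P. falciparum cultures (0.1% parasitemia, 2% hematocrit final) in Albumax-supplemented RPMI 1640.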
Pf growth 96h: Primary qHTS for delayed death inhibitors of the malarial parasite plastid, 96 hour incubation; AID 504834, 2011; Potency, µM (top dose mostly 28.7 µM), inactives show at the top dose activity change, negative = inhibition, usual class: inhibitors; 6.9% of 320,000 active; P. falciparum luciferase reporter growth, 96 h; also: potency is read from the fitted curve at half-maximal effect; % is scaled to controls: 0 for no effect and ±100 for the full control effect
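Readout is luminescence from an integrated firefly luciferase in P. falciparum. Red cells, 2% hematocrit and 0.05% parasitemia final, were cultured with compound through two parasite generations (96 hours) at 37 C, 5% CO2.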
HCV inhibitor: qHTS Assay for Inhibitors of Hepatitis C Virus (HCV) | Huh7.5.1 HCVcc-Cre infection, luciferase reporter, 44 h | Potency, µM (series often up to 41.8 µM), without a hit: top-dose activity change, negative = inhibition, usual class: inhibitors | 3.4% of 340,000 active | AID 651820, 2012; also: potency is read from the fitted curve at half-maximal effect; % is scaled to controls: 0 for no effect and ±100 for the full control effect
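Whole-lifecycle infectious HCVcc-Cre system; cells 1,000/well, compound then virus (~0.5 moi) added 4 h after plating, 44 h culture. Luciferase read 15 sec following 15 min substrate incubation, room temp.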
Shiga toxin inh: A qHTS for Small Molecule Inhibitors of Shiga Toxin; Vero cells, Shiga toxin protein synthesis inhibition reporter; inhibition, % at 38.7 µM; 9.2% of 290,000 active; in the data active = inhibition mostly above about 28%, no sharp cut-off; inactive = mostly below about 43%; also: 0% is about no effect
CHX counter: Cycloheximide Counterscreen for Small Molecule Inhibitors of Shiga Toxin. max response, %. cell reporter, cycloheximide protein synthesis inhibition counterscreen. 12% of 300,000 active; in the data active = max response mostly above about 13%, no sharp cut-off; inactive = mostly below about 14%; also: read at 38.3 µM for the half of the compounds with a filed dose; 0% is about no effect
The depositor's hits bear a star; ? = inconclusive; · = no result given. Unless noted, calls follow the shape of the dose curve; as a rule, active = well fitted inhibition curve with a large enough effect; inconclusive = small, poorly fitted or top-dose-only effect, or another doubt; inactive = no such curve, though single readings can be large or run the other way.

SMILES | HCMV antiviral | Pf growth 48h | Pf growth 96h | HCV inhibitor | Shiga toxin inh | CHX counter
O=C1N=C(N2CCCC2)S/C1=C\c1cn[nH]c1-c1ccccc1 | · | 26.3% | ? | 13.4% | -6.2 | 4.8
O=C(/C=C/c1ccc2c(c1)OCO2)c1ccc(O)cc1O | 34.9 | · | · | -4.4% | · | ·
COc1ccc2nc3sc(C(=O)N4CCN(C)CC4)cc3cc2c1 | 34.2 | 18.8% | 1.4% | 8.8% | 20.5 | 14.7*
CCCCN(CCCC)CCNC(=O)c1cc(-c2cccnc2)nc2ccc(S(=O)(=O)N3CCC(C)CC3)cc12 | -4.1 | · | · | · | · | ·
O=C(N/N=C/c1cccs1)c1c[nH]c2ccccc12 | 78.8 | 82.2% | 16.0% | 12.8% | 80.6* | 62.3*
COC(=O)c1ccc(NC(=O)CSc2nc(=O)cc(N)n2-c2ccccc2)cc1 | 7.2 | -8.5% | ? | -0.4% | -3.1 | -2.2
O=C(O)CSCC(=O)Nc1cccc2ccccc12 | 15.7 | -4.2% | · | 26.4% | -3.9 | -0.3
Cc1ccc(NS(=O)(=O)c2ccccc2)c2c1CC(C)(C)O2 | -16.5 | -11.6% | · | 10µM* | 18.0 | -5.8
O=C(CCCc1ccccc1)Nc1ccc(S(=O)(=O)N2CCOCC2)cc1 | -35.7 | ? | 10.4µM* | -8.1% | 1.2 | 7.6
COc1cccc(NC(=O)CN(C)C(=O)CNC(=O)c2ccc3ccccc3c2)c1 | -12.5 | 13.0% | 37.6% | 0.6% | · | ·
O=C(O)c1coc2ccccc12 | · | 23.8% | · | 7.8% | -7.4 | -1.5
CN(C)c1ccc(-c2ccnc3c2CC(C)(C(=O)Nc2cccc(OC(F)(F)F)c2)O3)cc1 (stereo not drawn) | 8.3 | · | · | · | · | ·
COc1cccc(NC(=O)[C@H](NC(=O)[C@@H]2Cc3ccccc3CN2)c2ccccc2)c1 | 70.8 | ? | ? | 15.9% | 38.2 | 30.2*
COc1cccc(NC(=O)Nc2cc(-c3cn4cccnc4n3)ccc2OC)c1 | 93.7 | · | · | · | · | ·
Cc1ccc2c(c1)N(C(=O)CCC(=O)Nc1ccccc1Cl)CC(C)O2 (stereo not drawn) | -14.3 | ? | ? | -23.8% | 16.1 | -1.0
CCN(CC)CCNC(=O)c1cc(-c2cccnc2)nc2ccc(S(=O)(=O)N3CCC(C)CC3)cc12 | ? | ? | 13.1µM* | 3.8% | -8.2 | -9.0
CN(C)c1ccc(NC(=O)CSc2n[nH]c(-c3ccncc3)n2)cc1 | 49.3 | · | · | -6.2% | · | ·
COc1ccc(N(C)C(=O)Nc2ccc3nsnc3c2)cc1 | -32.0 | 11.4% | -28.4% | ? | 38.5 | 11.3
CCOC(=O)C1=C(C)NC(=O)NC1c1cc2c(cc1Br)OCO2 (stereo not drawn) | -1.1 | 9.28µM* | -4.4% | ? | -2.2 | 4.1
O=C(COC(=O)Cn1cnc2ccccc2c1=O)Nc1ccccc1OC(F)F | 19.0 | · | · | 5.3% | · | ·
COc1ccc(-c2nc(CS(=O)CC(=O)NCc3ccc(F)cc3)c(C)o2)cc1 (stereo not drawn) | -24.8 | ? | ? | -5.5% | -6.0 | 1.4
COc1ccc(CN2CCCC(CNC(=O)c3ccc(F)cc3)C2)c(F)c1 (stereo not drawn) | ? | -24.6% | 1.85µM* | 6.3% | 23.6 | 5.1
O=C(NCCCN1CCOCC1)c1onc(CSc2ccccc2)c1C(=O)NCCCN1CCOCC1 | -67.5* | · | · | 2.3% | · | ·
c1ccc2c(c1)CSc1ccccc1C2C1=NCCN1 (stereo not drawn) | -13.2 | -5.4% | -5.1% | -11.2% | 3.9 | -3.3
COc1cccc(/C=N/NC(=O)c2c(C)nc3ccc(Cl)cn23)c1O | -99.2* | 9.28µM* | 1.6% | 2.51µM* | 6.1 | -1.2
SMILES | HCMV antiviral | Pf growth 48h | Pf growth 96h | HCV inhibitor | Shiga toxin inh | CHX counter
COC(=O)c1cc2sccc2n1CC(=O)Nc1ccc(OC)c(OC)c1OC | 51.5 | 2.08µM* | 20.0% | ? | -5.2 | -1.3
CC(C)[C@H](NC(=O)OCc1ccccc1)C(=O)OCC(=O)N1CCCCC1 | 101.5 | · | · | 27.9% | · | ·
CCC(=O)N1CCc2cc(Br)cc(S(=O)(=O)N3CCN(c4cc(C)ccc4C)CC3)c21 | 2.7 | · | · | · | · | ·
C=CCOc1ccc(/C(O)=C2\C(=O)C(=O)N(CCN(C)C)C2c2cccs2)cc1 (stereo not drawn) | -15.6 | 19.2% | 26.5% | 18.9% | 61.6* | 40.2
C[N+]1(CC(COCc2ccccc2)OC(=O)Cc2ccccc2)CCOCC1 (stereo not drawn) | -19.9 | 13.1µM* | ? | 21.4% | -1.8 | -4.8
CCc1nc2ccccc2c(=O)n1NC(=O)c1c(O)c2cccc3c2n(c1=O)CCC3 | -12.9 | 14.5% | 16.2% | -1.0% | -1.2 | -0.5
COC(=O)N1CCN(c2ccc(C)c(C)c2)CC1 | · | 46.0% | 54.1% | · | 64.5 | 22.9*
CN1CCc2c(OCC(=O)N3N=C(c4cccs4)CC3c3ccc(F)cc3)cccc2C1=O (stereo not drawn) | -88.6* | ? | ? | 4.4% | -1.3 | -1.1
O=C(Nc1ccc2c(c1)OCCO2)Nc1ccc2c(c1)OCO2 | 39.9 | 278.5% | 133.8% | -7.7% | 62.0* | 33.4*
Cc1ccc(C)c(S(=O)(=O)c2nnn3c2nc(N2CCCC2)c2sccc23)c1 | -21.3 | · | · | · | · | ·
COC(=O)c1cc(NC(=O)c2cc(-c3ccc(OC)cc3)oc2C(F)(F)F)ccc1N1CCOCC1 | -24.8 | 8.28µM* | 9.28µM* | 7.08µM* | 15.9 | -1.5
O=C(N/N=C/c1nn(-c2ccccc2)cc1-c1ccc(Cl)cc1)c1ccncc1 | · | 2.08µM* | ? | · | 17.3 | 9.1
CCOC(=O)c1ccc(S(=O)(=O)N2CCC(C(=O)NCc3ccccc3OC)CC2)cc1 | 9.5 | ? | 8.28µM* | -4.1% | · | ·
COC(=O)/C(C#N)=C/c1c(N2CCN(Cc3ccc4c(c3)OCO4)CC2)nc2c(C)cccn2c1=O | 0.5 | ? | ? | 27.9% | 19.2 | -1.6
Cc1ccc(NC(=O)c2cccc3c(=O)c4c([nH]c23)CCCC4)c(C)c1 | -4.8 | · | · | · | · | ·
Cc1cc(C)c(COc2ccc(/C=N/n3c(C)n[nH]c3=S)cc2)c(C)c1 | 19.6 | 11.7µM* | 11.9% | 8.3% | 29.9* | 8.9
Cc1ccc(NC(=O)N2CCC(c3nc4c(nnn4Cc4cccc(Cl)c4)c(=O)[nH]3)CC2)cc1 | 24.0 | 13.1µM* | 0.0294µM* | -9.3% | 0.8 | 1.0
Fc1ccc(NCc2cccn2-c2nnc(N3CCOCC3)s2)cc1 | 21.4 | · | · | · | · | ·
Cc1ccc(OCc2cc(C(=O)N3CCCCCCC3)no2)cc1C | 81.3 | 14.4% | 1.65µM* | 0.7% | 37.7* | 20.2*
COc1ccc(-c2nnc(C3CCN(S(=O)(=O)c4cccc(Cl)c4)CC3)o2)cc1 | -94.0* | · | · | · | · | ·
Cc1ccc(OCCSc2nc3ccccc3n2CC(=O)N2CCOCC2)cc1C | -4.4 | · | · | · | · | ·
CC(NC(=O)[C@H](NC(=O)[C@@H]1Cc2ccccc2CN1)c1ccccc1)c1ccccc1 (stereo partly drawn) | 19.7 | 0.0% | ? | -59.8% | 13.9 | 7.2
Cc1nn(-c2ccccc2)c(C)c1C(=O)OC(C)C(=O)NC1CCCCC1C (stereo not drawn) | ? | ? | ? | 11.2µM* | · | ·
O=[N+]([O-])c1ccc(S(=O)(=O)NCCCc2ccccc2)cc1 | -25.1 | · | · | 3.3% | · | ·
CCOc1ccc(C2C=C(c3ccc(F)cc3)Nc3ncnn32)cc1 (stereo not drawn) | 49.0 | 11.7µM* | · | 2.5% | 1.1 | -1.6
